Results on 3 compounds are retold here after PubChem BioAssay (EPA / NIEHS).

Calls of active or inactive are those of the source. How the source made its calls: active means hit-call score of the fitted dose curve at least 0.9, where 1 is the maximum; inactive means score below 0.9.

What all share (conditions): mRNA level, 48 h; actives raise or lower the signal
Read-out in test [1]: JUN Transcription Factor, JUN (gene 3725)
Put plainly: LTEA_HepaRG_JUN: Life Technologies and Expression Analysis (LTEA) Assay for JUN Transcription Factor using HepaRG (AID 2283513). The procedure, abridged:
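HepaRG cells, 48 h post-plating, exposed 48 h in serum-free induction medium to 8-point half-log series (top 100 uM, 0.5% DMSO), duplicate; mRNA by qRT-PCR (TaqMan, Fluidigm), normalized to ACTB/GAPDH/POLR2A; bidirectional fit vs DMSO.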

Read-out in test [2]: Lipase C (LIPC), LIPC (gene 3990)
The experiment in a line: LTEA_HepaRG_LIPC: Life Technologies and Expression Analysis (LTEA) Assay for Lipase C (LIPC) using HepaRG (AID 2283514). The procedure, abridged:
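HepaRG cells, 48 h after plating, treated in duplicate for 48 h in serum-free induction medium over 8 half-log concentrations from 100 uM, 0.5% DMSO. LIPC mRNA by TaqMan qRT-PCR normalized to ACTB/GAPDH/POLR2A; bidirectional fit versus DMSO.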

Read-out in test [3]: Lipoprotein lipase (LPL), LPL (gene 4023)
The experiment in a line: LTEA_HepaRG_LPL: Life Technologies and Expression Analysis (LTEA) Assay for Lipoprotein lipase (LPL) using HepaRG (AID 2283515). The procedure, abridged:
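Differentiated HepaRG cells, plated 48 h, then exposed 48 h in serum-free induction medium to 8 concentrations (top 100 uM, half-log steps) in 0.5% DMSO, duplicate. LPL mRNA measured by qRT-PCR, normalized to ACTB, GAPDH and POLR2A.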

Read-out in test [4]: MicroRNA 122 (MIR122), gene 406906
Put plainly: LTEA_HepaRG_MIR122: Life Technologies and Expression Analysis (LTEA) Assay for MicroRNA 122 (MIR122) using HepaRG (AID 2283516). Further: the transcript read is the microRNA miR-122. The procedure, abridged:
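Differentiated human HepaRG cells in serum-free induction medium exposed 48 h to 8 half-log concentrations from 100 uM in 0.5% DMSO, duplicate. MIR122 quantified by Fluidigm TaqMan qRT-PCR, normalised to ACTB, GAPDH, POLR2A; fold change fitted bidirectionally versus DMSO.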

Read-out in test [5]: matrix metalloproteinase-10 (MMP10), MMP10 (gene 4319)
Put plainly: LTEA_HepaRG_MMP10: Life Technologies and Expression Analysis (LTEA) Assay for matrix metalloproteinase-10 (MMP10) using HepaRG (AID 2283517). The gist of the method: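 Differentiated HepaRG cells in serum-free induction medium exposed 48 h in duplicate to 8-point half-log series up to 100 uM in 0.5% DMSO. mRNA quantified by qRT-PCR, normalised to ACTB, GAPDH, POLR2A; bidirectional fit versus DMSO.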

Read-out in the next test: MYC, MYC (gene 4609)
The experiment in a line: LTEA_HepaRG_MYC: Life Technologies and Expression Analysis (LTEA) Assay for MYC using HepaRG (AID 2283518). The procedure, abridged:
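MYC transcript changes, up or down relative to 0.5% DMSO, from TaqMan qRT-PCR normalized to three housekeeping genes. Human HepaRG cultures received chemicals for 48 h at eight half-log concentrations up to 100 uM, in duplicate.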

Read-out in test [6]: matrix metalloproteinase-3 (MMP3), MMP3 (gene 4314)
The experiment in a line: LTEA_HepaRG_MMP3: Life Technologies and Expression Analysis (LTEA) Assay for matrix metalloproteinase-3 (MMP3) using HepaRG (AID 2283519). The gist of the method: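 HepaRG cells (~100,000/well) in serum-free induction medium were dosed in duplicate for 48 h with an 8-point half-log series from 100 uM, 0.5% DMSO. MMP3 mRNA was quantified by Fluidigm TaqMan qRT-PCR, normalized to three housekeeping genes.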

Read-out in test [7]: Paternally Expressed 10 (PEG10), PEG10 (gene 23089)
The experiment in a line: LTEA_HepaRG_PEG10: Life Technologies and Expression Analysis (LTEA) Assay for Paternally Expressed 10 (PEG10) using HepaRG (AID 2283520). The gist of the method: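 Differentiated HepaRG cells exposed 48 h in serum-free induction medium to eight half-log concentrations topping at 100 uM, 0.5% DMSO, in duplicate. PEG10 mRNA quantified by TaqMan qRT-PCR, normalized to ACTB, GAPDH and POLR2A; bidirectional fit versus DMSO.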

Read-out in test [8]: Nuclear factor NF-kappa-B p105 subunit (Homo sapiens) (UniProt P19838)
The experiment in a line: LTEA_HepaRG_NFKB1: Life Technologies and Expression Analysis (LTEA) Assay for Nuclear Factor Kappa B Subunit 1 (NFKB1) using HepaRG (AID 2283521).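 Further: TaqMan qRT-PCR transcript normalised to ACTB GAPDH and POLR2A housekeeping genes.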 The gist of the method:
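Human HepaRG cells receive eight half-log concentrations, highest 100 uM, for 48 h. NFKB1 expression is then quantified by qRT-PCR and analysed for up- or down-regulation relative to 0.5% DMSO vehicle.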

Read-out in test [9]: Protein phosphatase 2A (PPP2R4), PTPA (gene 5524)
Put plainly: LTEA_HepaRG_PPP2R4: Life Technologies and Expression Analysis (LTEA) Assay for Protein phosphatase 2A (PPP2R4) using HepaRG (AID 2283522). The gist of the method:
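Differentiated human HepaRG cells in serum-free induction medium were exposed 48 h to 8 concentrations (top 100 µM, half-log steps, duplicate) in 0.5% DMSO. PPP2R4 mRNA was measured by TaqMan qRT-PCR, normalised to ACTB, GAPDH and POLR2A, and fitted bidirectionally versus DMSO.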

Read-out in test [10]: Phosphatase and tensin (PTEN), PTEN (gene 5728)
Put plainly: LTEA_HepaRG_PTEN: Life Technologies and Expression Analysis (LTEA) Assay for Phosphatase and tensin (PTEN) using HepaRG (AID 2283523). The procedure, abridged:
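HepaRG cells, 48 h after plating, exposed in duplicate for 48 h in serum-free induction medium to 8 half-log concentrations up to 100 uM (0.5% DMSO). PTEN mRNA by qRT-PCR, normalized to ACTB, GAPDH, POLR2A; bidirectional fit versus DMSO.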

Read-out in test [11]: solute carrier (SLC22A1), SLC22A1 (gene 6580)
The experiment in a line: LTEA_HepaRG_SLC22A1: Life Technologies and Expression Analysis (LTEA) Assay for solute carrier (SLC22A1) using HepaRG (AID 2283524). The procedure, abridged: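 Differentiated human HepaRG cells in serum-free induction medium, exposed 48 h in duplicate to 8-point half-log series from 100 µM top in 0.5% DMSO. SLC22A1 mRNA by TaqMan qRT-PCR normalized to ACTB, GAPDH, POLR2A; bidirectional fit versus DMSO.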

Read-out in test [12]: Pyruvate Dehydrogenase Kinase 4 (PDK4), PDK4 (gene 5166)
Put plainly: LTEA_HepaRG_PDK4: Life Technologies and Expression Analysis (LTEA) Assay for Pyruvate Dehydrogenase Kinase 4 (PDK4) using HepaRG (AID 2283525). The gist of the method: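 HepaRG cells plated 48 h, then switched to serum-free induction medium and exposed in duplicate for 48 h to 8 half-log concentrations from 100 uM in 0.5% DMSO. PDK4 mRNA measured by qRT-PCR, normalized to ACTB, GAPDH and POLR2A; bidirectional fit versus DMSO.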

Read-out in test [13]: NAD(P)H dehydrogenase [quinone] 1 (NQO1), NQO1 (gene 1728)
The experiment in a line: LTEA_HepaRG_NQO1: Life Technologies and Expression Analysis (LTEA) Assay for NAD(P)H dehydrogenase [quinone] 1 (NQO1) using HepaRG (AID 2283526). The procedure, abridged:
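Differentiated human HepaRG cells in serum-free induction medium, dosed in duplicate for 48 h at 8 half-log concentrations up to 100 uM in 0.5% DMSO. NQO1 mRNA by qRT-PCR normalized to ACTB, GAPDH, POLR2A; bidirectional fit versus DMSO baseline.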

Read-out in test [14]: Nuclear factor erythroid 2-related factor 2 (Homo sapiens) (UniProt Q16236)
Put plainly: LTEA_HepaRG_NFE2L2: Life Technologies and Expression Analysis (LTEA) Assay for Nuclear factor erythroid 2-related factor 2 (NFE2L2) Transcription Factor using HepaRG (AID 2283527).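 Further: TaqMan qRT-PCR transcript level normalised to ACTB GAPDH and POLR2A housekeeping genes.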 The procedure, abridged: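 Differentiated human HepaRG cells, serum-free induction medium, exposed 48 h in duplicate to eight half-log concentrations up to 100 uM in 0.5% DMSO. NFE2L2 mRNA by Fluidigm TaqMan qRT-PCR, normalised to ACTB, GAPDH, POLR2A; bidirectional change versus DMSO.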

Read-out in test [15]: succinate dehydrogenase complex iron sulfur subunit B (SDHB), SDHB (gene 6390)
Put plainly: LTEA_HepaRG_SDHB: Life Technologies and Expression Analysis (LTEA) Assay for succinate dehydrogenase complex iron sulfur subunit B (SDHB) using HepaRG (AID 2283528). The gist of the method: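 A human HepaRG culture in serum-free induction medium received test chemicals for 48 h over an eight-point range capped at 100 uM. SDHB expression change was quantified by qRT-PCR.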

Read-out in test [16]: Signal transducer and activator of transcription 3 (Homo sapiens) (UniProt P40763)
The experiment in a line: LTEA_HepaRG_STAT3: Life Technologies and Expression Analysis (LTEA) Assay for Signal transducer and activator of transcription (STAT3) using HepaRG (AID 2283529). The procedure, abridged: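 Differentiated HepaRG cells, serum-free induction medium, dosed 48 h in duplicate, 8 half-log concentrations from 100 uM in 0.5% DMSO. STAT3 mRNA by qRT-PCR, normalised to ACTB, GAPDH, POLR2A; bidirectional fit versus DMSO.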

Read-out in test [17]: solute carrier (SLCO1B1), SLCO1B1 (gene 10599)
The experiment in a line: LTEA_HepaRG_SLCO1B1: Life Technologies and Expression Analysis (LTEA) Assay for solute carrier (SLCO1B1) using HepaRG (AID 2283530). The gist of the method: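 SLCO1B1 transcript levels were quantified by TaqMan qRT-PCR using three housekeeping genes for normalization. This followed 48 h chemical exposure (100 uM top, half-log, 8 points, 0.5% DMSO) of HepaRG liver cells, with gain or loss fitted relative to DMSO.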

Read-out in test [18]: Transforming Growth Factor (TGFA), TGFA (gene 7039)
Put plainly: LTEA_HepaRG_TGFA: Life Technologies and Expression Analysis (LTEA) Assay for Transforming Growth Factor (TGFA) using HepaRG (AID 2283532). The gist of the method: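 Differentiated HepaRG cells exposed 48 hours in serum-free induction medium, 0.5% DMSO vehicle, 8-point half-log series from 100 uM, in duplicate. TGFA mRNA by TaqMan qRT-PCR, normalised to ACTB, GAPDH, POLR2A; bidirectional fit versus DMSO.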

Read-out in test [19]: sulfotransferase 2A1 (SULT2A1), SULT2A1 (gene 6822)
The experiment in a line: LTEA_HepaRG_SULT2A1: Life Technologies and Expression Analysis (LTEA) Assay for sulfotransferase 2A1 (SULT2A1) using HepaRG (AID 2283531). The gist of the method: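 Expression change of SULT2A1, by qRT-PCR with three housekeeping-gene normalization, was scored bidirectionally versus DMSO. Cells: differentiated HepaRG, dosed in duplicate for 48 h across 8 points, highest 100 µM, half-log dilution, 0.5% DMSO.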

Sequence of Signal transducer and activator of transcription 3 (Homo sapiens) (P40763 whole entry, looked up): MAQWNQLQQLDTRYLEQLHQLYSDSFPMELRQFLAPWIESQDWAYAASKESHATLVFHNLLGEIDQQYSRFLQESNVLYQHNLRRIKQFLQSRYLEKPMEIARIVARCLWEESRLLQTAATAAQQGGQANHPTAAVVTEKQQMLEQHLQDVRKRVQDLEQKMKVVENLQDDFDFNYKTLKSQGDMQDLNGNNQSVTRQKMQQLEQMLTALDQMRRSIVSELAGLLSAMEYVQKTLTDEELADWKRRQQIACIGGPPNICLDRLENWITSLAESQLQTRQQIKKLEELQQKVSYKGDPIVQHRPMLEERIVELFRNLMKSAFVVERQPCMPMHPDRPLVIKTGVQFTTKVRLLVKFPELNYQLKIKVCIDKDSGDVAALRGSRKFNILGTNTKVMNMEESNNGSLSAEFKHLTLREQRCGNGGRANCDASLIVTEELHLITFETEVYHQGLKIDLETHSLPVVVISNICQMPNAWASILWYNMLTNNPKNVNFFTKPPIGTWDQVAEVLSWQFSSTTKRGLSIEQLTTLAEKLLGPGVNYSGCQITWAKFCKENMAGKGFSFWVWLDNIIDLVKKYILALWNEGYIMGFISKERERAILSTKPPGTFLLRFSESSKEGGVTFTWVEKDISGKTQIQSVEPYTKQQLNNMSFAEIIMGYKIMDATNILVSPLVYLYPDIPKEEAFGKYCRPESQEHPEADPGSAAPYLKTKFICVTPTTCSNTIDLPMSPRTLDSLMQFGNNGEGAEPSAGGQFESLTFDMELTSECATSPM
Sequence of Nuclear factor NF-kappa-B p105 subunit (Homo sapiens) (P19838 whole entry, looked up): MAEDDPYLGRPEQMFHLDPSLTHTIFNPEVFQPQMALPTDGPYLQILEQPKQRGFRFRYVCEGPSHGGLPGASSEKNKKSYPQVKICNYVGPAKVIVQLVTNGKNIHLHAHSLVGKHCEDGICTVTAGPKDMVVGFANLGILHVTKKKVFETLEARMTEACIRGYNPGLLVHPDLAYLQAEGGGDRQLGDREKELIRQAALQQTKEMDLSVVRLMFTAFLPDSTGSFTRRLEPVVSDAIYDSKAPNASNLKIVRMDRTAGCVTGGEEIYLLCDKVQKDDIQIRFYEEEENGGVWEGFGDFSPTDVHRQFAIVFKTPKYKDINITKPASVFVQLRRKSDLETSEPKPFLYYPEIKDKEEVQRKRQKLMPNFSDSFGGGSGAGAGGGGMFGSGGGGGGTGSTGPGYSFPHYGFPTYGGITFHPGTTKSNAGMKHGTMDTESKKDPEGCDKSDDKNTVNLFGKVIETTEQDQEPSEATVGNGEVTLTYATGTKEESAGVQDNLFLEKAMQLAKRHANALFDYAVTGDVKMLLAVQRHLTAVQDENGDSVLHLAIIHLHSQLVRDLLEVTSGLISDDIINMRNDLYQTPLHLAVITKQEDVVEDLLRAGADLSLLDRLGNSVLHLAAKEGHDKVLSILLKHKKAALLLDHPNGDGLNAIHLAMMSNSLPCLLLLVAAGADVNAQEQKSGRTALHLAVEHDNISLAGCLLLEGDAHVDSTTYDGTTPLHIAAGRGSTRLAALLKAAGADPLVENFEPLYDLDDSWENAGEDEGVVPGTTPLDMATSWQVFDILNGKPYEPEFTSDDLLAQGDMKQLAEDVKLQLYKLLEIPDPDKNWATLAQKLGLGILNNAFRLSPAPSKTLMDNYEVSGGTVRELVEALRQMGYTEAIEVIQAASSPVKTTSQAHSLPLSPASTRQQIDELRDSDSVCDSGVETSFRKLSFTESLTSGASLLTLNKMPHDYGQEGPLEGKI
Sequence of Nuclear factor erythroid 2-related factor 2 (Homo sapiens) (Q16236 whole entry, looked up): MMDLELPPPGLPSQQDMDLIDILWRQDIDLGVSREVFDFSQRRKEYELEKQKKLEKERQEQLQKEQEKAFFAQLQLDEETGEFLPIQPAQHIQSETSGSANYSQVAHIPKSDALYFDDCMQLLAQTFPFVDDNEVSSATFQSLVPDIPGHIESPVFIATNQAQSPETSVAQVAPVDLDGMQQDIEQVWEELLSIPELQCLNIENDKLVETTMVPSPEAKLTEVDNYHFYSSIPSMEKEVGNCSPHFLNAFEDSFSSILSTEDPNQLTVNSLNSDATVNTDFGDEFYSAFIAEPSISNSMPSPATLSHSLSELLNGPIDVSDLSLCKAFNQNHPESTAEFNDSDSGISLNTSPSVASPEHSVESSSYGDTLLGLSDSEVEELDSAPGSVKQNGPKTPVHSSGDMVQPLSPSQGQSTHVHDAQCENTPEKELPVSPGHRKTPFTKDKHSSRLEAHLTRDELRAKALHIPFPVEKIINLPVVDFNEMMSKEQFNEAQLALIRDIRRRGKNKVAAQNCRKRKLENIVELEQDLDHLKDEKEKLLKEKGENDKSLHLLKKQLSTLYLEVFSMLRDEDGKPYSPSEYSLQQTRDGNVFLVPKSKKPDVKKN

In general, AC50 refers to the concentration at which the activity in the assay is half-maximal. Take `CCOc1cccc(-n2cc(C(=O)N3CCN(c4cc(C(=O)O)c5ccccc5c4)CC3)nc2-c2ccc(C)cc2)c1`: the outcome in test [1] is “inactive”; in test [5], “inactive”; in the test with MYC, MYC (gene 4609) it was “inactive”; in test [6] it was “inactive”; in [8], “inactive”; in test [14], “inactive”. The AC50 in test [2] was 31.3 µM (active); in test [3], 87.1 µM (active); in test [4], 30.4 µM (active); in [7], 33.2 µM (active); in test [9], 86.4 µM (active); in test [10], 79.2 µM (active). The AC50 in test [11] is 29.9 µM (active); in test [12], 89.3 µM (active); in [13], 78.4 µM (active); in [15], 82.3 µM (active); in test [16], 50 µM (active); in test [17], 37.4 µM (active). The AC50 in test [18] is 88.7 µM (active).

Take `O=C(O)CCN(C1(C(=O)NO)CCCC1)S(=O)(=O)c1ccc(Oc2ccc(F)cc2)cc1`: the outcome in test [1] is “inactive”; in test [2] it was “inactive”; in test [3] it was “inactive”; in [4], “inactive”; in test [5] it was “inactive”; in the test with MYC, MYC (gene 4609), “inactive”. The call in test [6], in test [7], in test [8], in [9], in test [10] and in test [11] was inactive. Moreover, the result in test [12], in test [13], in [14], in [15], in [16] and in [17] was inactive. Moreover, the compound was called inactive in [19] and in test [18].

Take `Cc1ccc(O)cc1`: the outcome in test [1] is “inactive”; in test [2], “inactive”; in test [3] it was “inactive”; in test [4] it was “inactive”; in test [5] it was “inactive”; with MYC, MYC (gene 4609) it was “inactive”. The outcome in [6], in test [7], in test [8], in test [9], in [10] and in [11] was inactive. The outcome in test [12], in test [13], in [14], in [15], in test [16] and in [17] was inactive. The result in test [19] and in test [18] was inactive.
